# Measurements taken from the supplement of paper PMC6555819.
# Tests used:
# Test in all cases: PBM binding z-score (relative to random genomic background probes); higher = stronger binding; sequences stand for … in GC…GCGATTGACAGCGTAGAATGAAGG
# [1] = tested on: FXR:RXRa (NR concentration 270 nM, RXRa partner concentration 90 nM)
# How it was run: (§1)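 Each nuclear receptor dimer, without ligand, was incubated for 1 h on custom Agilent 4×180K protein-binding microarrays. Binding was detected with antibodies against each partner (one per run), and scanned fluorescence was regression-normalized. The binding z-scores are referenced to random human genomic background probes.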
# [2] = tested on: LXRa:RXRa (NR concentration 270 nM, RXRa partner concentration 90 nM)
# How it was run: as §1
# [3] = tested on: LXRa homodimer (NR concentration 270 nM)
# How it was run: as §1
# [4] = tested on: LXRb:RXRa (NR concentration 270 nM, RXRa partner concentration 90 nM)
# How it was run: as §1
# [5] = tested on: LXRb homodimer (NR concentration 270 nM)
# How it was run: as §1
# [6] = tested on: PPARa:RXRa (NR concentration 270 nM, RXRa partner concentration 90 nM)
# How it was run: as §1
# [7] = tested on: PPARg:RXRa (NR concentration 180 nM, RXRa partner concentration 90 nM)
# How it was run: as §1
# [8] = tested on: PPARg:RXRa 270nM:90nM, anti-RXR (NR concentration 270 nM, RXRa partner concentration 90 nM)
# How it was run: as §1
# [9] = tested on: PPARg:RXRa 30nM:10nM, anti-RXR (NR concentration 30 nM, RXRa partner concentration 10 nM)
# How it was run: as §1
# [10] = tested on: PPARg:RXRa 90nM:30nM, anti-RXR (NR concentration 90 nM, RXRa partner concentration 30 nM)
# How it was run: as §1
Sequence,PBM binding z-score [1],PBM binding z-score [2],PBM binding z-score [3],PBM binding z-score [4],PBM binding z-score [5],PBM binding z-score [6],PBM binding z-score [7],PBM binding z-score [8],PBM binding z-score [9],PBM binding z-score [10]
CGAACTAGGTCTAGGACAGTGAATCTCCGCACGC,-0.409,-0.606,-0.429,-1.12,-0.723,-0.176,0.461,-0.367,-0.539,-0.377
CGAACTATGTCATCCAGGACAGTGAATACATTGA,0.102,-0.0297,0.258,0.236,0.0323,1.01,1.11,1.06,0.663,0.773
AGTATTAGTTGACTTAGGGCAACCGATACGACGC,0.048,0.00134,0.42,0.0482,0.3,0.128,0.82,0.435,0.448,0.623
CCTAGCAGGCCAGGGTCACGCAAGCATTTCGCTT,4.27,3.3,-0.658,3.24,-0.358,4.73,3.11,3.95,0.595,2.58
CCTTTCGGGTCACTGACAGGTTATAGCATTTGGA,5.71,4.35,0.279,3.33,0.0515,5.09,3.95,4.25,1.43,3.06
TATACAGGGTTAAAGGCCAGAGTACGAATGTCGA,2.5,2.59,0.356,1.91,0.834,3.84,5.07,5.44,3.04,4.7
AATACAGGTTCATCGTAGGCCAGAGTACGCACAG,3.44,4.91,1.85,2.3,0.451,3.19,1.67,1.31,0.478,0.764
TAGCCTGGGTCAGATCGGGCCAGTATACGCTATA,1.63,0.208,-0.918,0.153,-0.84,1.32,0.579,0.64,-0.488,0.167
CTTGCTAGGTCAATGGTCAGCTAAAGCAGCTCGC,2.93,2.77,0.107,1.33,-0.0348,3.41,5.43,5.94,4.16,5.69
TCTTGTAGATCCACAGGAGGTTAAGAAAGATCGA,0.0862,1.26,-0.232,1.08,-0.363,1.05,-0.0307,1.43,2.66,1.83
ACAGACAAGTGATGAAGGTAACTCAGGCTATCAT,-0.375,-0.259,-0.503,-0.446,-0.469,-0.37,0.531,-0.282,-0.0857,-0.2
GCTTATAGATCAAGGTTAAGAAAGACTAAGCTAA,0.198,0.766,-0.148,0.438,-0.382,1.4,0.991,1.57,0.403,1.13
GCTGCTAGGTCAGCTTGGTCAGCTAACGGGTACG,1.35,0.704,-0.534,0.334,0.0113,1.22,0.479,0.718,-0.549,-0.0941
TGTCGAAGTTCAAAGGTAACGTAAGTATCCACAC,4.25,4.02,1.18,3.18,0.108,4.72,4.47,5.23,2.95,4.34
TCGAGTAGGTCAGTCGGGGCATTCAGCCAACATA,1.39,1.09,-0.271,1.55,-0.625,2.56,2.27,2.87,1.39,2.2
TCATATAGGCAATACAGGTGAAAGTCGGCATCTA,1.06,0.731,0.422,0.906,-0.3,1.3,0.823,1.91,3.62,2.85
CGAACTAGGTCATCCAGGACAGTGAGTACATTGA,4.32,2.81,0.741,1.9,0.24,4.49,7.45,6.5,3.99,5.85
ATATGTAGGTTACATCCGGGTAATTCAGGCTATG,0.626,5.83,1.24,3,0.708,3.26,5.44,4.35,1.75,3.32
ACAGACCGGTGATGAAGGTAACTCAGGCTATCAT,-0.208,-0.192,-0.177,-0.283,-0.429,-0.318,0.549,0.0547,-0.0977,-0.129
CAAACTAGGTCACCGGAAGGTCAAAGCCCGCATG,6.08,5.95,4.27,5.11,1.45,6.06,9.85,7.89,5.9,7.57
CAGCCTAGGTCCGGGCCAGTATAGGAGGAACGTT,-0.987,-1.11,-0.834,-1.41,-1.47,-1.78,-0.191,-0.878,-0.996,-1.2
TCGAGTAGGGTAGGGGCATTCAGAATGGCGTCGA,0.264,0.12,0.0875,1.16,1.6,0.956,0.642,1.82,1.02,1.4
CCTACTCGGCCAAAGGTCATTGATTCCAATGCTC,4.86,5.54,4.99,5.12,1.98,6.14,10.1,9.26,8.85,9.61
CGAACTAGGTCAAGGACAGTGAATCTCCGCACGC,3.29,2.29,0.163,1.51,-0.597,4.64,7.4,6.24,3.8,6.11
